Compounds without any hit were thinned out: in the full panel of roughly 83,000, 20% have a hit.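 Compound tested at a single concentration for 48 hours in 96-well plates; a percent growth value below 10 was scored as active.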 The source made the active and inactive calls.

The assay has as its system SK-MEL-28 melanoma. Briefly: NCI-60 one-dose screen, 48 h (100 = growth as untreated, 0 = no growth, -100 = all killed). The following applies: 10 µM unless noted.
Consider `N#C/C(=C\c1ccc(-c2ccc(Cl)c(Cl)c2)o1)c1nc(-c2ccco2)cs1`, for which the growth was 114% (inactive).
Regarding `CC(C)C1=C[C@@]23CC[C@@H]4[C@](C)(CCC[C@@]4(C)C(=O)N4CCCNCC4)[C@H]2C[C@@H]1[C@H]1C(=O)CCC(=O)[C@H]13`, the growth is 109% (inactive).
On to `COc1ccc(CCNc2nc(SC)nc(-c3cccc([N+](=O)[O-])c3)c2C#N)cc1OC`, for which the growth was 91.8% (inactive).
With `Cc1cc(NS(=O)(=O)c2ccc(-c3cnc(C4CC4)o3)cc2)ccc1Cl`, the growth is 50.5% (inactive).
In the case of `COc1ccc(-c2cc(C(=O)N=Nc3c(O)[nH]c4ccc(Br)cc34)no2)cc1`, the growth is 113% (inactive).
With `CCCOc1cc2ccccc2cc1C(=O)Nc1nc(NC)c2c(ccc3nccc32)[nH]1`, the growth was -84.4% (active).
Turning to `CCCCN(CCCC)CCCn1c(-c2ccccc2)ccc1-c1ccccc1`, the growth was 88.8% (inactive).
With `Cc1nc2ccccc2n1C(=O)C[C@@H]1NC(=S)NC1=O`, the growth was 99.2% (inactive).
As for `N#CCCN=Nc1c(O)[nH]c2ccc([N+](=O)[O-])cc12`, the growth is 112% (inactive).
`Cc1cc(N2CCOCC2)nc(NCc2cc(Nc3ccnc4cc(Cl)ccc34)ccc2F)n1`: the growth was -73.1% (active).
On to `Nc1n[nH]c2ccc([C@@H]3Nc4cc5c(cc4[C@H]4C6CCC(C6)[C@@H]34)C(=O)NC5)cc12` (stereo partly drawn), for which the growth was 59.2% (inactive).
`c1ccc(-c2c(-c3ccccc3)[n+](Cc3ccc4ccccc4c3)c(-c3ccc(-c4nc5ccccc5s4)cc3)n2Cc2ccc3ccccc3c2)cc1`: the growth was -88.3% (active).
For the compound `C=CC(=O)Nc1cccc(-c2nc(SC)nc(NCc3ccccc3)c2C#N)c1`, the growth is 82.4% (inactive).
As to `CCCOc1ccc2nc(NC(=O)OC)[nH]c2c1`, the growth is 66.5% (inactive).
Take `COc1cccc(/C=C2\Oc3cc(OCCN4CCCC4)ccc3C2=O)c1`: the growth is 102% (inactive).
On to `COc1ccc(/C=C2\Oc3cc(OCCCCN4CCCC4)ccc3C2=O)cc1`, for which the growth was 107% (inactive).
In the case of `COc1cccc(-c2nn(C(C)(C)C)cc2-c2ccnc(NCCCNS(=O)(=O)c3cccc4ccccc34)c2)c1`, the growth was 112% (inactive).
For `COc1cccc(-c2nc3sccn3c2-c2ccnc(NCCCNS(=O)(=O)c3c(Cl)cccc3Cl)c2)c1` the value was 90.1% (inactive); for `O=C1c2cc3c(cc2-c2c1c1cc(F)c(F)cc1c(=O)n2CCCn1ccnc1)OCO3`, 34.8% (inactive).
For `O=C(/C=C/c1cccc(Cl)c1)c1ccc(O)c(CN2CCN(c3cc4c(cc3F)c(=O)c(C(=O)O)cn4C3CC3)CC2)c1` the value was 58.8% (inactive).
Regarding `CCCn1c(=O)[nH]c(N)c([C@H]2c3ccccc3Oc3[nH]c(=O)n(CCC)c(=O)c32)c1=O`, the growth was 73% (inactive).
In the case of `N#CCCN=Nc1c(O)[nH]c2ccc(F)cc12`, the growth is 107% (inactive).
For `COc1ccc(-c2n[nH]nc2-c2csc3ccccc23)cc1OC`, the growth is 50.2% (inactive).
With `COc1cc(/C=C/c2cc(O)c3cc(C(C)=O)c(=O)oc3c2)cc2c1O[C@]1(C)CC[C@@H](O)C(C)(C)[C@H]1C2` the figure was -0.116% (active); with `O=C(N=Nc1c(O)[nH]c2ccc(Br)cc12)c1cc(-c2ccccc2)on1`, 106% (inactive); with `CSc1nc(NCc2ccccc2)c(C#N)c(-c2cccc([N+](=O)[O-])c2)n1`, 102% (inactive).
In the case of `O=S(=O)(Nc1ccc(Cl)c(F)c1)c1ccc(-c2cnc(C3CC3)o2)cc1`, the growth was 58.5% (inactive).
For `CC1(C)CC[C@]2(C(=O)Nc3ccccn3)CC[C@]3(C)C(=CC[C@@H]4[C@@]5(C)C/C(=C/c6cccnc6)C(=O)C(C)(C)[C@@H]5CC[C@]43C)[C@H]2C1` the value was 48.2% (inactive); for `O=S(=O)(Nc1ccc(Br)c(Cl)c1)c1ccc(-c2cnc(C3CC3)o2)cc1`, 57.9% (inactive); for `C=C(C)[C@@H]1CC[C@]2(C(N)=O)CC[C@]3(C)[C@H](CC[C@@H]4[C@@]5(C)C/C(=C/c6ccco6)C(=O)C(C)(C)[C@@H]5CC[C@]43C)[C@@H]12`, 99.6% (inactive).
On to `Cc1nc2c3c(-c4ccccc4)c(-c4ccccc4)oc3ncn2n1`, for which the growth is 118% (inactive).
On to `COc1cccc(-c2nn(C(C)(C)C)cc2-c2ccnc(NCCCNS(=O)(=O)c3ccc(C)cc3)c2)c1`, for which the growth was 112% (inactive).
Take `COc1ccc(-c2nc3ccc(-c4nc5ccc(N6CCN(c7ccc(F)cc7)CC6)cc5[nH]4)cc3[nH]2)cc1OC`: the growth is 90.6% (inactive).
With `O=C1NC(=S)NC(=O)C1CC(=O)n1c(-c2ccccc2)nc2ccccc21` the figure was 112% (inactive); with `CSc1nc(NCCN2CCOCC2)c(C#N)c(-c2cccc([N+](=O)[O-])c2)n1`, 103% (inactive).
In the case of `N#Cc1c(-c2ccc(Cl)cc2)nc(N=Nc2c(O)[nH]c3ccc(Cl)cc23)nc1N1CCOCC1`, the growth is 101% (inactive).
Consider `Cc1ccc(NS(=O)(=O)c2ccc(-c3cnc(C4CC4)o3)cc2)cc1C`, for which the growth is 66% (inactive).
With `Oc1ccccc1-c1nnc(CNc2ccc(Cl)cc2)o1` the figure was 32.2% (inactive).
